Reference: the supplement of paper PMC10369915

Target: SHP2 N-SH2 domain T42A
Experiment: log2 enrichment relative to wild-type ITIM peptide; higher = stronger binding

Q: With VFSVDYGELMF [PD-1 ITIM pTyr223 peptide variant D227M] as the binder, how does the log2 enrichment read?
A: The log2 enrichment was -0.781.

Q: How did the log2 enrichment turn out when VFSVDYGELDP [PD-1 ITIM pTyr223 peptide variant F228P] was run?
A: Its log2 enrichment is -1.6.

Q: Which log2 enrichment does the source give for VFSVDYGMLDF [PD-1 ITIM pTyr223 peptide variant E225M] here?
A: The log2 enrichment was -0.596.

Q: With PFSVDYGELDF [PD-1 ITIM pTyr223 peptide variant V218P] as the binder, how does the log2 enrichment read?
A: Its log2 enrichment is 0.0339.

Q: For VFSVDYGEPDF [PD-1 ITIM pTyr223 peptide variant L226P], which log2 enrichment is on record?
A: The log2 enrichment was -0.564.

Q: How did the log2 enrichment turn out when VFSVDYPELDF [PD-1 ITIM pTyr223 peptide variant G224P] was run?
A: The log2 enrichment was 1.75.

Q: For VFSVDYGELPF [PD-1 ITIM pTyr223 peptide variant D227P], which log2 enrichment is on record?
A: The log2 enrichment was -1.19.

Q: With VFSVPYGELDF [PD-1 ITIM pTyr223 peptide variant D222P] as the binder, how does the log2 enrichment read?
A: The log2 enrichment was 1.61.

Q: For VPSVDYGELDF [PD-1 ITIM pTyr223 peptide variant F219P], which log2 enrichment is on record?
A: Its log2 enrichment is 0.209.

Q: How did the log2 enrichment turn out when VFSPDYGELDF [PD-1 ITIM pTyr223 peptide variant V221P] was run?
A: Its log2 enrichment is -1.23.
